Data on three compounds can be found in PubChem BioAssay AID651871 (Sanford-Burnham Center for Chemical Genomics, 2012).

Values joined by “and” are separate entries in the source; they are usually repeats but may differ in a detail not shown here. Equal values may be shown once.

This assay has as its system H9c2. Kind of assay: cardiomyocyte survival under oxidative or metabolic stress – cell-based, panel, H9c2 and HL-1, ATP luminescence, set 2, SAR follow-up (AID 651871).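 Further: cells exposed to stressor for 2 h before ATP readout; reference of the scale not given here.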 The note with it: H9c2/HL-1 cardiomyocytes, 2-deoxyglucose stress, with 2-deoxyglucose; run 12, at 79 µM (top of the series).
Turning to `CCOC(=O)c1cccc(NC(=O)CNC(=O)c2cc(-c3cc(OC)c(OC)c(OC)c3)nc3ccccc23)c1`, the activity (protection/inhibition) is 86.3%.
To `COc1ccc2nc(-c3cc(OC)c(OC)c(OC)c3)cc(C(=O)NCC(=O)Nc3ccc(C(C)=O)cc3)c2c1` belongs 79.9%; to `COc1ccc2c(c1OC)C(=O)N1c3ccccc3C(=O)N(Cc3cccc(Cl)c3Cl)C21` (stereo not drawn), 79.7% and 81.4% and -3.37%.
